From PubChem BioAssay
Rows were chosen to be rich in hits. Some 4.1% of all compounds tested hit in one or more screens of this group.
hgDAF-12 ag = H. glycines DAF-12 receptor agonists, primary screen, cell-based, luminescence, HEK293, GAL4 fusion, UAS-luciferase; Nuclear hormone receptor DAF-12 (Heterodera glycines), GAL4 fusion; HEK293 GAL4-hgDAF12 UAS-luciferase reporter, agonist luminescence; normalized to butyrate control; activation, % at 6.8 µM; 1.8% of 370,000 active;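 active means activation above a cutoff set at the mean of all screened compounds plus 3 SD, cut at about 10% in these data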;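 further: 0% = DMSO wells and 100% = sodium butyrate wells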
DAX1 inh-1 = DAX1 (NR0B1) inhibitors on StAR promoter, primary screen, cell-based, luminescence, SF-1 (NR5A1), full-length DAX-1 | 1.1% of 370,000 active | inhibition, % at 6.8 µM | HEK293T StAR-luciferase reporter, SF-1/DAX-1 repression relief;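 active means inhibition above the mean over all tested compounds plus 3 SD, cut at about 3.6% in these data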;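 further: 0% = DAX-1 cells with DMSO and 100% = cells lacking DAX-1 with DMSO; higher inhibition means more luminescence from relief of DAX-1 repression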
ssDAF12 agonist = S. stercoralis DAF-12 nuclear receptor activators, primary screen, cell-based, luminescence, HEK293, GRIP1 co-expression, lit1-tk-luc | Nuclear hormone receptor DAF-12 (Strongyloides stercoralis) | HEK293 ssDAF-12/GRIP1 lit1-tk-luc reporter; % of 3 µM dafachronic acid response | activation, % at 6.8 µM | 1% of 370,000 active | AID 652126, 2013;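 active means activation above the mean over all tested compounds plus 3 SD, cut at about 0.9% in these data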;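 further: 0% = DMSO-only wells and 100% = 3 µM delta7-dafachronic acid wells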
hcDAF12 agonist = H. contortus DAF-12 nuclear receptor activators, primary screen, cell-based, luminescence, HEK293, lit1-tk-luc reporter; HEK293 hcDAF-12 lit1-tk-luc reporter; 0% DMSO, 100% Δ7-dafachronic acid; activation, % at 6.8 µM; 1.4% of 370,000 active; AID 652067, 2013;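 active means activation above the mean of all tested compounds plus 3 SD, cut at about 5.5% in these data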;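 further: 100% = response to 3 µM Δ7-dafachronic acid high control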
DAX1 inh-2 = DAX1 (NR0B1) inhibitors, primary screen, cell-based, HEK293, Gal4-DAX1, luciferase luminescence; Nuclear receptor subfamily 0 group B member 1 (Homo sapiens), P51843; HEK293 Gal4-DAX1 luciferase reporter; inhibition, % at 6.75 µM; 0.99% of 340,000 active; AID 504766, 2011;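 active means inhibition above the mean over all tested compounds plus 3 SD, cut at about 4.2% in these data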;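 further: 0% = DAX1-transfected cells with DMSO and 100% = empty-vector control cells with DMSO; inhibition shows as a rise in luminescence from relieved DAX1 repression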
Target sequence (P51843 207-470 limits assumed): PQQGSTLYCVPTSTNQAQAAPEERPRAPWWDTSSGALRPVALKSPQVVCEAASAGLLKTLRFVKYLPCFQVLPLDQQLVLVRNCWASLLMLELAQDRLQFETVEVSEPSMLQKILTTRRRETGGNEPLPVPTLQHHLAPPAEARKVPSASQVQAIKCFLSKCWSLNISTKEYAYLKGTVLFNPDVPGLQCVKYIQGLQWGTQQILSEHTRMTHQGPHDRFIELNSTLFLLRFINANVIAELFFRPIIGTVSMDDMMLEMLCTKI
* = called active by the depositor; . = not tested or not shown.

SMILES	hgDAF-12 ag	DAX1 inh-1	ssDAF12 agonist	hcDAF12 agonist	DAX1 inh-2
CCOc1ccc2oc(C(=O)NC(C)(C)CC)c(C)c2c1	13*	1	-1	0	3
Cn1c(N)c(S(=O)(=O)N2CCN(Cc3ccccc3)CC2)c(=O)n(C)c1=O	0	-1	-2	1	-1
Nn1c(Nc2ccccc2)nc2ccccc21	8	1	0	1	4.4*
Cc1cccc(-c2ccc3c(c2)C2CC3CCN2Cc2ccc3c(c2)OCO3)c1 (stereo unspecified)	0	4.0*	0	-1	-1
CC(=O)c1ccc(Nc2cc(C)nc3ccccc23)cc1	-4	-1	-1	-2	-2
CC1=Nc2ccccc2N=C(NC(=O)CN2CCN(c3ccccc3)CC2)C1c1ccccc1 (stereo unspecified)	-1	0	-1	-1	0
CCn1c(SCC(=O)N2CCOCC2)nc2c([nH]c3ccccc32)c1=O	0	0	1	5	0
CC1=CC(=O)Nc2ccccc2S1	11*	1	1.1*	5.7*	3
COc1ccccc1/C=C/C=N/n1c(-c2ccccn2)n[nH]c1=S	5	1	-1	5.6*	1
CC(C)CN1CCN(Cc2cc3ccccc3[nH]2)CC1CCO (stereo unspecified)	0	0	0	4	2
Cc1ccccc1C1=NC(c2ccc(F)cc2F)ON1 (stereo unspecified)	2	0	-1	-1	0
COc1ccc(C(=O)Nc2ccccc2C(=O)Nc2ccccc2C(=O)O)cc1	0	0	0	-1	2
COc1ccc(OC)c(C2c3[nH]c4ccccc4c3C[C@H]3C(=O)N(C4CC4)CC(=O)N23)c1 (stereo partly specified)	2	0	0	5.8*	0
COc1ccc(N2C(=O)C3CCCN3C2c2cccc(C)c2)cc1 (stereo unspecified)	-2	0	-1	0	3
CN(C)c1ccc(CN(C(=O)c2cc3ccccc3oc2=O)C2CCS(=O)(=O)C2)cc1 (stereo unspecified)	7	5.2*	0	2	1
COc1ccc(-c2oc3cc(OC(C)=O)cc(OC(C)=O)c3c(=O)c2OC)cc1	1	0	-1	1	3
O=S(=O)(c1ccc(F)cc1)N1CCCc2nc(-c3ccc(F)cc3)ccc21	0	1	-1	1	.
Cc1cc(NC(=O)C2CC2)n(-c2nc3ccccc3s2)n1	10	-1	0	5.6*	0
CC(C)CNC(=O)OCc1cn(Cc2cccc(Cl)c2)nn1	-4	0	-1	-2	.
CC1C(=O)N(Cc2cn(Cc3ccco3)nn2)CCS(=O)(=O)N1Cc1ccc(-c2ccc(F)cc2Cl)cc1 (stereo unspecified)	3	-1	-2	1	.
COc1ccc(C(=O)Nc2ccccc2C(N)=O)cc1	13*	2	0	0	0
Cc1ccccc1NC(=O)Cc1c[nH]c2ccccc12	1	0	1.0*	4	2
COc1ccccc1C(=O)NCCC(=O)Nc1ccc(C)cn1	1	3	0	5.7*	0
CCn1ncc(C(=O)Nc2ccc(F)cc2)c1C	8	1	1.7*	5	3
CC(CN1CCCCC1)C(=O)NN (stereo unspecified)	-1	0	-1	-1	0
COCCNc1nc2cc(-c3ccc(F)cc3)sc2c(=O)n1C	12*	-1	-1	-1	.
O=C(NNC1=C(C(=O)C(F)(F)F)CCC1)c1ccccc1O	6	1	1.0*	5.6*	4
CCCCc1c(-c2ccccc2OC)ncn1Cc1ccc(F)cc1F	0	-1	-2	-1	.
